# According to PubChem BioAssay (NCI):
# The panel holds about 79,000 compounds, 15% with a hit somewhere; the sample as a whole holds those more often. Unmarked numbers belong to inactive results. Active and inactive are the calls of the source. Rule as the data show it: active = growth inhibition above about 70%; inactive = the rest.
# Assays:
# [1] = NCI Yeast Anticancer Drug Screen. Data for the rad50 strain (AID 155);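 also: 0% = growth of vehicle-only cultures of the same strain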; conditions: S. cerevisiae rad50 strain growth inhibition; at 50.0 µM; hits give high values
# Summary of the method: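 Readout: growth inhibition relative to vehicle-treated cultures. Compound exposure was carried out in a genetically defined yeast strain deficient in DNA damage repair.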
# [2] = NCI Yeast Anticancer Drug Screen. Data for the mec2-1 strain (AID 157); conditions: S. cerevisiae mec2-1 strain, at 50.0 µM, hits give high values
# Summary of the method: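 Using mec2-1 yeast: add compound, measure growth, express inhibition versus vehicle-treated cultures.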
# [3] = NCI Yeast Anticancer Drug Screen. Data for the cln2 rad14 strain (AID 165);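 also: 0% = growth equal to vehicle treated cultures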; conditions: S. cerevisiae cln2 rad14 strain, at 50.0 µM, hits give high values
# Summary of the method: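 Yeast strain cln2 rad14, bearing defects in cell cycle control and DNA repair, serves as the test system; values reflect growth inhibition compared with vehicle.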
# [4] = NCI Yeast Anticancer Drug Screen. Data for the bub3 strain (AID 167); conditions: S. cerevisiae bub3 mutant strain, at 50.0 µM, hits give high values
# Summary of the method: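 Readout: yeast growth inhibition, expressed relative to vehicle-only wells. The test organism is a mutant strain from a panel with lesions in DNA repair or checkpoint genes.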
# [5] = NCI Yeast Anticancer Drug Screen. Data for the mlh1 rad18 strain (AID 175); conditions: S. cerevisiae mlh1 rad18 strain growth inhibition; at 50.0 µM; hits give high values
# Summary of the method: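 Steps: expose repair-defective yeast to compound; measure growth; express inhibition against vehicle-treated controls.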
SMILES,growth inhibition [1],growth inhibition [2],growth inhibition [3],growth inhibition [4],growth inhibition [5]
Cc1cc(C(C)(C)C)ccc1S(=O)(=O)/C=C/c1ccccc1,-18.6%,-23.1%,0.45%,-1.7%,-26.1%
NC(=O)CCCC(C(N)=O)(c1ccccc1)c1ccccc1,9.2%,13.3%,-11.2%,-7.15%,-3.9%
OCc1ccc(F)cc1CO,-12.4%,-2.35%,-17.1%,-11.2%,11.9%
CCOC(=O)CNc1nnnn1C1OC(CO)C(O)C1O (centres undefined),-2.05%,-13.1%,11.7%,-12%,-19.6%
CC(=O)CC(C)(C)NNC(N)=S,1.45%,0.7%,-21.6%,-4.2%,22.2%
CC(=O)C1=CN(C)c2ccccc2S1,29.6%,1.75%,-2.55%,-12.8%,6.15%
CNc1cccc2c1C(=O)c1ccccc1C2=O,0.55%,-9.95%,1.35%,3.85%,17.9%
CC(=O)OCC1OC(OC(C)=O)C(NC(=O)CNC(=O)OCc2ccccc2)C(OC(C)=O)C1OC(C)=O (centres undefined),21.8%,2.8%,7.8%,-4.75%,4.35%
CCOC(=O)C(/C(=N\NC(=O)OC)C(=O)Nc1cc(OC)ccc1OC)c1cnc2ccccc2n1 (centres undefined),-6.15%,-2.75%,18.8%,15.4%,0.7%
C=CCCCOC(C)=O,5.1%,-10.9%,4%,11.9%,1.8%
O=C(Nc1ccc(N=C=S)cc1Cl)c1ccc2ccccc2c1O,15.6%,14.3%,12.6%,4.05%,8.25%
[Fe+2].[Fe+2].c1ccc2c(c1)-c1nc-2nc2[n-]c(nc3nc(nc4[n-]c(n1)c1ccccc41)-c1ccccc1-3)c1cc3c4nc5nc(nc6[n-]c(nc7nc(nc([n-]4)c3cc21)-c1ccccc1-7)c1ccccc61)-c1ccccc1-5,-5.95%,-18.9%,-23%,6.75%,2.35%
CCOC(=O)CC(=O)c1ccc(Cl)cc1,15.1%,12.9%,6.95%,-12.8%,-7.65%
CCCCCCCCCCCCCCCC[Si](Cl)(Cl)Cl,-0.6%,-10.7%,-22.6%,2.95%,10.1%
CC(=O)OCCCC1CO1 (centres undefined),14.9%,-13.7%,3.15%,-14.2%,10.6%
CC(NNC(=S)N1CCCC1)c1cccc[n+]1[O-] (centres undefined),3.4%,-2.85%,-4.9%,8.3%,13.9%
CCCCN(C(=O)CCC)c1ccccc1,-71.1%,-0.75%,-40%,-11.2%,-10.1%
CCOC(=O)C1Cc2cc(C)c(C)cc2N(C)C1=O (centres undefined),7.6%,-10.2%,-22.5%,22.1%,-3.6%
CCOc1nc(N)nc(C)c1N=Nc1cccc([N+](=O)[O-])c1,20.9%,8.55%,-7.35%,36%,32%
Cc1nc2ccccc2c(=O)n1NC(=S)Nc1ccc(Cl)cc1,3.6%,-31.2%,–,-18.4%,-14.9%
O=C(O)C1COCOC1c1ccccc1 (centres undefined),-1.6%,-10.3%,-14.9%,-4.05%,6.9%
Cc1ccc2oc(=O)c3c(O)c4cccc(OC5OC(C)C6O[C@@H](c7ccccc7)OC6C5OC5OC(C)C(O)C(O)C5O)c4c4oc(=O)c1c2c34 (some centres undefined),87.2% (active),89.7% (active),83.6% (active),89.7% (active),75.4% (active)
CCN(CC)C(=S)SCCC(N)=O,-12.4%,-13.8%,9.15%,-1.25%,-0.65%
CCCOc1ccc(C(N)=S)c2ccccc12,-0.25%,1.1%,-28.2%,20.2%,12.3%
O=C(/C=C(\C(=O)c1ccccc1)c1ccccc1)c1ccc(Cl)cc1,-12%,8.5%,1.05%,-13.1%,-24.6%
CCCCNC(=O)NC1CC(OC2CC(O)(C(C)=O)Cc3c(O)c4c(c(O)c32)C(=O)c2c(OC)cccc2C4=O)OC(C)C1O (centres undefined),30.2%,14.9%,0.8%,1.25%,29.9%
CSc1ccc(NC(=S)NN(C)C)cc1,-22.9%,-25.3%,9.35%,1.4%,-7.65%
COC(=O)CCC(NC(=S)N/N=C(\C)c1cccs1)C(=O)OC (centres undefined),14.1%,-10.3%,0.45%,7.4%,-0.25%
